KCNQ2 block = blocks the rat KCNQ2 potassium channel | 310,000 compounds, 1.1% hits | CHO-K1 KCNQ2, FluxOR thallium flux, 20 min; active compounds read low | AID 2156 | B-score at 10 µM | O88943;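 active = fluorescence ratio B-score at most minus 3 library SDs, with starting brightness B-score within 2 library SDs, cut at about -5.5 in these data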
Target sequence (O88943 whole entry, looked up): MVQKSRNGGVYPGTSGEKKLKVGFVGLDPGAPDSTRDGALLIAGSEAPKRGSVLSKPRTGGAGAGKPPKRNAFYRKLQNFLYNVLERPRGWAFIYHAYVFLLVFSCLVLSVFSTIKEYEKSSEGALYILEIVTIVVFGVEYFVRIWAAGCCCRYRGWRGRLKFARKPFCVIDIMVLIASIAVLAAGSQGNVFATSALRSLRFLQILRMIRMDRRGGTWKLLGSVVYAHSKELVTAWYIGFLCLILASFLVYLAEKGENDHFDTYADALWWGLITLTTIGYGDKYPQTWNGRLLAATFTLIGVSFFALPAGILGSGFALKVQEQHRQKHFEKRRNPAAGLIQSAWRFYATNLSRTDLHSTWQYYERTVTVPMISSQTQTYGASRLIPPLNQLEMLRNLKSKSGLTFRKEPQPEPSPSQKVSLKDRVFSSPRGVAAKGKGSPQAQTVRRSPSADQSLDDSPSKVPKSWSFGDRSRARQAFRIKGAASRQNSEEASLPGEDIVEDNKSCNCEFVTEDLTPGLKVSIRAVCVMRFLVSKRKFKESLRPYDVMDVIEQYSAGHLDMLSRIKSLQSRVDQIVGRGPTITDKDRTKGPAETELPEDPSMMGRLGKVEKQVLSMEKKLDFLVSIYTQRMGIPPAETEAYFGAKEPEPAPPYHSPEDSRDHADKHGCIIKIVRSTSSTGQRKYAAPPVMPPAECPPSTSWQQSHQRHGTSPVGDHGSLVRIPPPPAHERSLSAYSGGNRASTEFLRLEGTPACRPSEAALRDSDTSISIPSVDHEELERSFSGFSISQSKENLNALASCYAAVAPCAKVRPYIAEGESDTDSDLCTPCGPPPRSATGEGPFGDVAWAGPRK
KCNQ2 pot = potentiators of rat KCNQ2 potassium channel | O88943 | B-score at 10 µM | AID 2239 | 310,000 compounds, 0.54% hits | CHO-K1 KCNQ2, FluxOR thallium flux fluorescence; active compounds read high;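 active = fluorescence ratio B-score at least 3 SD of library B-scores, with initial fluorescence B-score within 3 of them, cut at about 5.3 in these data; same plate scores as AID 2156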;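 note: B-score of peak minus minimum over baseline fluorescence ratio after K+ and Tl+ stimulus; positive B-score means potentiation of KCNQ2 with more thallium influx and brighter signal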
Starred values were filed as active, the others as inactive; i = inactive; x = not tested or not shown; ! = a repeat was not active. An excerpt weighted towards active compounds, which were near 1.6% of everything screened.

SMILES	KCNQ2 block	KCNQ2 pot
COc1ccc(CN2CCNC(=O)C2CC(=O)NCCC2=CCCCC2)c(F)c1 (stereo not given)	i	x
Cc1ccc(C)c(S(=O)(=O)N2CCCC2CNC(=O)C(=O)NCc2ccccn2)c1 (stereo not given)	i	0.79
CCOC(=O)c1cc2c(ccn2-c2ccc(F)cc2)n1CC(=O)NC(C)(C)C	-6.7*	-6.7
COc1cc(C(=O)NCCC(=O)NC(C)CCc2ccccc2)cc(OC)c1OC (stereo not given)	i	x
O=C(CSC1=NCCN1)Nc1ccccc1[N+](=O)[O-]	i	x
O=c1[nH]cnc2scc(-c3ccsc3)c12	i	2.3
COc1cc(C)ccc1OCCOCCN(C)Cc1ccccc1	i	0.85
Cc1nc(N2CCN(Cc3ccc4c(c3)OCO4)CC2)c2cc(-c3ccccc3)sc2n1	-6.4*	-6.4
COc1ccc(/C=C/C(=O)NC(=S)Nc2ccc(S(=O)(=O)N=C(N)N)cc2)cc1OC	i	x
CCn1c(COc2cccc(OC)c2)nnc1SCC(=O)Nc1ccccc1C(=O)OC	-5.7*	-5.7
COc1cc(NC(=O)Cn2cnc(S(=O)(=O)N3CCC(C)CC3)c2)cc(OC)c1OC	i	0.24
Cc1c(O)cccc1C(=O)N[C@@H](CSc1ccccc1)[C@H](O)CN1C[C@H]2CCCC[C@H]2C[C@H]1C(=O)NC(C)(C)C	-5.7*!	-5.7
Cn1c(=O)[nH]c(=O)c2c1nc([N+](=O)[O-])n2Cc1ccccc1	-6.2*	-6.2
Cc1ccc(S(=O)(=O)NC(C)C(=O)NC(C)c2cccs2)cc1 (stereo not given)	i	1.6
O=C(CN1C(=O)C2CCCCC2C1=O)Nc1nc2ccc(F)cc2s1 (stereo not given)	-6.2*	-6.2
COCC(=O)NC1CCCCCC1	i	x
CC(NC(=O)CCCCCCN1C(=O)c2ccccc2C1=O)c1ccc2c(c1)CCCC2 (stereo not given)	i	5.3*
CC(C)CCN1CC(=O)N2[C@@H](Cc3c([nH]c4ccccc34)C2(C)C)C1=O	i	x
Cc1ccc(C)c2[nH]c(=O)c(C(c3nnnn3C3CCCC3)N3CCOCC3)cc12 (stereo not given)	-6.1*	-6.1
CCCc1cc(C(=O)NC2CCCCC2)no1	i	1.1
O=c1c2c(-c3cccs3)csc2ncn1-c1ccc(Br)cc1	i	x
O=C(NC1CC(=O)N(c2cccc(F)c2)C1)N1CCN(C(=O)c2ccco2)CC1 (stereo not given)	i	1.7
CCOc1ccc(S(=O)(=O)N2CCC(C(=O)N3CCCC3)CC2)cc1C	i	0.3
Cn1c(=O)c([N+](=O)[O-])c(Cl)c2ccccc21	-6.2*	-6.2
CCc1ccc(C(C(=O)NCc2ccc(OC)cc2)N(CCOC)C(=O)Cc2cccs2)cc1 (stereo not given)	i	x
SMILES	KCNQ2 block	KCNQ2 pot
COc1ccccc1CNC(=S)NCCc1ccccc1	i	x
Cc1ccc(OCC(=O)N2N=C(C(F)(F)F)CC2(O)C(C)(C)C)cc1C (stereo not given)	i	x
CCC(C)C(=O)Nc1nc2ccc(OC)cc2s1 (stereo not given)	i	1.1
c1ccc(CCn2c3ccccc3c3nnc(SCc4ccc5nonc5c4)nc32)cc1	-6.2*	-6.2
CN(C(=O)CSc1nnc(N)s1)C1CCCCC1	i	1.4
Cc1ccc(CNCC(O)(c2ccc(F)cc2)c2ccc(F)cc2)cc1	i	x
O=C(O)c1ccc(NC(=S)NC(=O)c2cccc(COc3ccccc3)c2)cc1	i	x
CN(CC(=O)Nc1ccc(Cl)cc1)C(=O)c1cc(-c2cccs2)nn1-c1ccccc1	-7.6*	-7.6
Cc1ccccc1-c1nc(CN2CCCC(C(=O)NCc3cccnc3)C2)c(C)o1 (stereo not given)	i	9*
Cc1c(OCC(=O)N(C)c2ccccc2)ccc2c3c(c(=O)oc12)CCC3	i	x
CC(=O)c1ccccc1NC(=O)COC(=O)CSCC(=O)Nc1cc(C)on1	i	x
O=C(CCN1CCOCC1)NC1CCCN(Cc2ccccc2F)C1 (stereo not given)	i	x
CC(C)c1nc2c(c(=O)c3ccccc3n2C)c(=O)n1CCc1ccccc1	i	2.3
CC1(C)NC(=O)N(CCCOc2ccc(Br)cc2Cl)C1=O	i	0.39
CC(C)CSC1=NSC2=NC(=O)/C(=C\c3cccs3)C(=N)N12	i	7.4*
Cc1cccc(C)c1OCc1cc(C(=O)N2CCN(c3ccccc3)CC2C)no1 (stereo not given)	-7.1*	-7.1
Cc1ccc(S(=O)(=O)N2CCN=C2SCc2ccc(Cl)c(Cl)c2)cc1	i	x
CCN(C(=O)CN1C(=O)S/C(=C\C=C\c2ccccc2)C1=O)C1CCS(=O)(=O)C1 (stereo not given)	i	x
Cc1ccc(CN(Cc2cccnc2)C(=O)CN2C(=O)COc3ccccc32)o1	i	x
CC(C)c1nnc(NC(=O)CCC(=O)NCc2ccc(F)cc2)s1	i	1.2
Cc1ccc2nc(-c3ccccn3)cc(C(=O)N3CCN(c4ncccn4)CC3)c2c1	i	0.46
CC1CC(C)CN(c2ccc(C(=O)NCc3ccc4c(c3)OCO4)cc2[N+](=O)[O-])C1 (stereo not given)	i	8.9*
CCOC(=O)c1c(-c2ccccc2)csc1NC(=O)CSc1nnc(C)s1	i	x
Cc1sc(NC(=O)COc2ccccc2)c(C#N)c1-c1ccccc1	i	x
Cc1onc(-c2ccccc2)c1C(=O)Nc1ccccc1NC(=O)c1c(-c2ccccc2)noc1C	i	x
SMILES	KCNQ2 block	KCNQ2 pot
N=C1c2ccccc2CN1NC(=O)CC12CC3CC(CC(C3)C1)C2	i	18*
COc1ccc(CN2CCN(Cc3cccc(Oc4ccccc4)c3)CC2)c(OC)c1OC	-7.5*	-7.5
O=C(NC(=S)Nc1nc(-c2ccccc2)cs1)c1cccs1	i	7.9*
COc1cc([N+](=O)[O-])cc(/C=N/NC(=O)C(C)Nc2cccc3ccccc23)c1O (stereo not given)	i	0.91
Cc1cccc(-n2c(CNC(=O)c3ccc(S(=O)(=O)N4CCCCC4)cc3)n[nH]c2=S)c1	i	x
CC1=NN(C(=O)c2ccc(Br)cc2)C(O)(C(F)(F)OC(F)(F)F)C1 (stereo not given)	i	5.7*
CC12CCC(=O)N1C(C(=O)NCc1ccccc1Cl)CS2 (stereo not given)	-5.8*	-5.8
O=C1NC(Cc2c[nH]c3ccccc23)C(=O)N1Cc1ccccc1 (stereo not given)	i	x
COc1ccc(C2CC(c3cccs3)=NN2C(=O)CSc2nc(=O)n3cc(C)ccc3n2)cc1 (stereo not given)	i	x
CC(C)CCNCC(O)CON=C1c2ccccc2-c2ccccc21 (stereo not given)	i	x
O=C(c1nc2ccc(Cl)cn2c1CN1CCC[C@H]1CO)N1CCCCCCC1	i	x
Cc1cc(C)c2sc(N(CCN(C)C)C(=O)c3ccc4ccccc4c3)nc2c1	-5.9*	-5.9
COc1ccccc1C(=O)NC(=O)Cn1nc(C)c([N+](=O)[O-])c1C	i	x
Cn1c(/N=C/c2c(O)ccc3ccccc23)nc2ccccc21	i	9.9*
O=C(C1=C[C@@H](c2csc3ccccc23)C[C@@H](OCc2ccc(CO)cc2)O1)N1CCN(Cc2ccccc2)CC1	-6.2*	-6.2
CCOC(=O)C1=C(CNCc2ccccc2Cl)NC(=O)NC1c1ccc2c(c1)OCO2 (stereo not given)	i	x
COc1ccc2c(c1OC)C(=O)N1C2SC(C)(C)[C@H]1C(=O)NC1CC1 (stereo not given in full)	i	x
CCCCCCCCCNC(=O)[C@H](NC(=O)COc1ccccc1)[C@@H]1NC(C(=O)OC)C(C)(C)S1 (stereo not given in full)	-6.3*	-6.3
Cc1ccc(S(N)(=O)=O)cc1NC(=O)C1CC2CCC1C2 (stereo not given)	i	x
CCc1nc(Sc2nnnn2-c2ccccc2)c2c3c(sc2n1)CCCC3	-5.9*	-5.9
O=C(CCSCCC(=O)NCc1cccs1)NCc1cccs1	i	0.86

Source: PubChem
